In PubChem BioAssay (EPA / NIEHS) one finds outcome and AC50 data, which are given here for twelve compounds.

In general, AC50 refers to the concentration giving half of the maximal activity seen.

Experiment [1] can be described thus: BSK_BT_PBMCCytotoxicity: PBMC Cytotoxicity Assessment in the BioMAP Diversity Plus: BT Assay (AID 2284225).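 Note: PBMC viability measured by Alamar Blue dye reduction fluorescence.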 To be noted: primary human B cells with PBMC. The method, boiled down: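 Primary human co-culture of B cells and PBMC, pre-dosed 1 h then activated with SEB and TSST-1. Cytotoxicity is taken from Alamar Blue dye reduction, added for 6 h at the end of a 90 h incubation.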

Read-out in experiment [2]: Secreted IgG (sIgG), gene 3500
Nature of the experiment: BSK_BT_sIgG: BioMAP Diversity Plus: BT Assay for Secreted IgG (sIgG) Biomarker Activity (AID 2284226). The following applies: primary human B cells with PBMC. The method, boiled down: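 Human B cell/PBMC co-culture; compound exposure 24 h; sIgG by ELISA; gain-of-signal fit vs DMSO baseline.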

Experiment [3] in a line: BSK_BT_Bcell_Proliferation: Viability Assessment in the BioMAP Diversity Plus: BT Assay for B cell Proliferation (AID 2284227). The following applies: primary human B cells with PBMC. The method, boiled down:
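Read-out is absorbance at 560 nm from sulforhodamine B staining of total protein, reflecting relative cell numbers in a human B cell and PBMC co-culture after 72 h of chemical exposure. Values were referenced to DMSO.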

Read-out in experiment [4]: Interleukin 6 (IL6), IL6 (gene 3569)
The experiment in a line: BSK_BT_xIL6: BioMAP Diversity Plus: BT Assay for Interleukin 6 (IL6) Biomarker Activity (AID 2284228). The following applies: primary human B cells with PBMC. The method, boiled down: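 IL-6 secretion measured (Luminex xMAP) in human primary B cell + PBMC co-culture at 24 h of chemical exposure; DMSO served as negative control and activity baseline, with curves fitted for increase.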

Read-out in experiment [5]: Interleukin 17A (IL17A), IL17A (gene 3605)
The experiment in a line: BSK_BT_xIL17A: BioMAP Diversity Plus: BT Assay for Interleukin 17A (IL17A) Biomarker Activity (AID 2284229). To be noted: primary human B cells with PBMC. The procedure, abridged:
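Human primary B cells plus PBMC, treated 24 h with chemicals; supernatant IL-17A quantified on Luminex xMAP beads. Gain of signal over DMSO control scored as activity.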

Read-out in experiment [6]: Tumor necrosis factor (Homo sapiens) (UniProt P01375)
The experiment in a line: BSK_BT_xTNFa: BioMAP Diversity Plus: BT Assay for Tumor necrosis factor alpha (TNF-alpha) Biomarker Activity (AID 2284230). The following applies: primary human B cells with PBMC. The method, boiled down: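 Human primary co-culture of B cells and peripheral blood mononuclear cells; TNF-alpha in supernatant, 24 h post-dose, Luminex multiplex; DMSO = baseline.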

Read-out in experiment [7]: Vascular cell adhesion molecule 1 (VCAM1), VCAM1 (gene 7412)
The experiment in a line: BSK_MyoF_VCAM1: BioMAP Diversity Plus: MyoF Assay for Vascular cell adhesion molecule 1 (VCAM1) Biomarker Activity (AID 2284231). The following applies: primary human lung fibroblasts. The procedure, abridged: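 VCAM-1 levels, lung fibroblasts, ELISA, 24 h exposure, increase scored relative to DMSO.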

Read-out in experiment [8]: Collagen I, COL1A1 (gene 1277)
The experiment in a line: BSK_MyoF_CollagenI: BioMAP Diversity Plus: MyoF Assay for Collagen I Biomarker Activity (AID 2284238). To be noted: primary human lung fibroblasts. The method, boiled down:
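Measured by ELISA: Collagen I from human lung fibroblasts 24 h after compound addition, analysed for signal gain with DMSO as baseline; overt toxicity read from SRB staining of parallel cultures at the same time.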

Read-out in experiment [9]: Collagen III, COL3A1 (gene 1281)
Nature of the experiment: BSK_MyoF_CollagenIII: BioMAP Diversity Plus: MyoF Assay for Collagen III Biomarker Activity (AID 2284239). The following applies: primary human lung fibroblasts. The method, boiled down:
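Multiplexed cell assay in lung fibroblasts, harvested at 24 h post-dose. Collagen III detected by ELISA, with positive-direction fitting relative to DMSO vehicle.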

Experiment [10] can be described thus: CCTE_Mundy_HCI_Cortical_Synap_Neur_Matur_NeuriteCount: CCTE's Synaptogenesis and Neurite Maturation Assay in rat cortical cells for Neurite Count, Mundy Lab (AID 2284222).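 Note: exposure from day 7 to day 12 in vitro with readout at day 12.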 The method, boiled down:
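Primary rat cortical cells were plated, treated with AraC at DIV 5, then exposed to chemicals from DIV 7 through DIV 12. After fixation and immunostaining for MAP2 and synaptophysin, imaging quantified neurites, with DMSO as the negative control.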

Experiment [11] can be described thus: CCTE_Mundy_HCI_Cortical_Synap_Neur_Matur_CellBodySpotCount: CCTE's Synaptogenesis and Neurite Maturation Assay in rat cortical cells for Cell Body Spot Count, Mundy Lab (AID 2284223). The procedure, abridged:
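Chemicals were applied to AraC-treated rat primary cortical cells at DIV 7 and measured at DIV 12. Fixed cells were labelled for MAP2, synaptophysin and nuclei, and high-content imaging gave cell body synaptophysin spot counts per neuron relative to DMSO.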

Experiment [12] in a line: CCTE_Mundy_HCI_Cortical_NOG_NeuronCount: CCTE's Neurite Outgrowth Assay in rat cortical cells for Neuron Count, Mundy Lab (AID 2284236; active = hit-call score of the fitted dose curve at least 0.9, where 1 is the maximum;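 note: neurons counted by imaging betaIII-tubulin and Hoechst stained cortical cells; cells exposed to compound for about 48 hours before fixation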). The method, boiled down: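 Read-out: neuron number by high-content imaging of betaIII-tubulin (Alexa Fluor-488) and Hoechst-labelled rat primary cortical cells.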
Experiment [13] can be described thus: CCTE_Mundy_HCI_Cortical_NOG_BPCount: CCTE's Neurite Outgrowth Assay in rat cortical cells for Branch Point Count, Mundy Lab (AID 2284237). The method, boiled down:
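Measured 50.33 h after dosing, this morphology endpoint uses rat primary cortical cultures labelled for betaIII-tubulin. Branch points are quantified by high-content imaging, with DMSO as negative control and baseline.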

Experiment [14] in a line: CCTE_Mundy_HCI_hNP1_Casp3_7: CCTE's Caspase-Glo 3/7 Assay in human neuroprogenitor cells for Apoptosis, Mundy Lab (AID 2284240). The procedure, abridged: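 Luminescent caspase-3/7 readout, 26.5 h post-dose, in human neural progenitor cells from WA09 embryonic stem cells. Cells grew 40–44 h at 37 °C, 5% CO2 before chemical addition. Activity analysed as signal increase over DMSO baseline.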

A short description of experiment [15]: CCTE_Mundy_HCI_hNP1_CellTiter: CCTE's Cell Titer-Glo 2 Assay in human neuroprogenitor cells for Viability, Mundy Lab (AID 2284241; active = hit-call score of the fitted dose curve at least 0.9, where 1 is the maximum). The method, boiled down:
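Viability read as luminescent ATP content (CellTiter-Glo, 30 min room temperature) twenty-four hours after dosing, relative to DMSO. Cells: WA09-derived hNP1 neuroprogenitors on poly-L-ornithine/laminin, plated 40 to 44 hours before chemical.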
On the technique in general: ATP-based viability assays read luminescence as a measure of living cells.

Results filed as inconclusive are left out. Calls of active or inactive are those of the source. Rule for the calls, unless noted: active = hit-call score of the fitted dose curve at least 0.9, where 1 is the maximum; inactive = score below 0.9.

Chain of Tumor necrosis factor (Homo sapiens) (P01375 whole entry, looked up): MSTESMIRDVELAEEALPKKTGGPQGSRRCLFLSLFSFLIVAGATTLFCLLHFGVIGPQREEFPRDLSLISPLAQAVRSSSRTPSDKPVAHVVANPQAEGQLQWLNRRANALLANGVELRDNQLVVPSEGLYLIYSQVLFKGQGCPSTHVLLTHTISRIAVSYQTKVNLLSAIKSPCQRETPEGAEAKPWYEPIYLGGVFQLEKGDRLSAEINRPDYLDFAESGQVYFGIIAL

As for `CC(O)C(F)(F)C(F)(F)F` (configuration not stated), the outcome in experiment [1], in experiment [2], in experiment [3], in experiment [4], in [5] and in [6] was inactive. For the same compound, the outcome in experiment [7], in experiment [8] and in [9] was inactive.
With `O=P1(N(CCCl)CCCl)NCCCO1` (configuration not stated), the result in experiment [10], in experiment [11], in experiment [12], in experiment [13], in experiment [14] and in experiment [15] was inactive.
For the compound `ClC(Cl)=C(c1ccc(Cl)cc1)c1ccccc1Cl`, the AC50 in [1] was 37.2 µM (active); in experiment [2] it was 29.6 µM (active); in experiment [3], 34.4 µM (active); in [4], 30 µM (active); in experiment [5], 27.3 µM (active); in experiment [6] it was 31.1 µM (active). The AC50 in [7] was 5.1 µM (active); in experiment [8] it was 4.93 µM (active); in [9] it was 7.34 µM (active).
As for `O=c1ssc(Cl)c1Cl`, the half-maximal activity concentration (AC50) in experiment [1] is 6.76 µM (active); in experiment [2], 3.62 µM (active); in experiment [3], 6.31 µM (active); in experiment [4] it was 6.42 µM (active); in experiment [5], 4.51 µM (active); in experiment [6] it was 8.17 µM (active). For the same compound, the AC50 is 6.69 µM (active) in experiment [7], 7.5 µM (active) in [8] and 9.69 µM (active) in experiment [9].
On to `O=C(O)C(F)(F)OC(F)(F)C(F)(F)OC(F)(F)C(=O)O`, for which the outcome in experiment [1], in experiment [2], in experiment [3], in experiment [4], in [5] and in [6] was inactive. Further, the result in experiment [7], in experiment [8], in [9], in experiment [14] and in experiment [15] was inactive.
Turning to `O=S1(=O)OCC2C(CO1)C1(Cl)C(Cl)=C(Cl)C2(Cl)C1(Cl)Cl` (configuration not stated), the half-maximal activity concentration (AC50) in experiment [1] was 32.9 µM (active); in experiment [2], 1.55 µM (active); in experiment [3], 25.9 µM (active); in experiment [4], 33 µM (active); in experiment [5], 16.1 µM (active); in experiment [6] it was 31 µM (active). In addition, the result in [7], in experiment [8] and in [9] was inactive.
`Nc1ccc([N+](=O)[O-])cc1Cl`: the outcome in [1], in experiment [2], in [3], in [4], in experiment [5] and in experiment [6] was inactive. The result in experiment [7], in experiment [8] and in experiment [9] was inactive.
On to `CCOP(=S)(NC(C)C)Oc1ccccc1C(=O)OC(C)C` (configuration not stated), for which the outcome in experiment [1], in experiment [3], in experiment [5], in experiment [6], in experiment [7] and in experiment [8] was inactive. Further, in [9], the result was inactive. Further, the AC50 in experiment [2] is 14.2 µM (active); in experiment [4], 14.3 µM (active).
`CC(Cl)CN(C)C` (configuration not stated): the outcome in [1], in [2], in experiment [3], in [4], in experiment [5] and in experiment [6] was inactive. Further, the outcome in experiment [8] and in experiment [9] was inactive. The AC50 in [7] is 20 µM (active).
Turning to `CCOP(=S)(OCC)SCSc1ccc(Cl)cc1`, the outcome in [1], in experiment [3], in experiment [4], in [5], in [6] and in [7] was inactive. Besides, the result in experiment [8] and in experiment [9] was inactive. Also, the AC50 in [2] was 20 µM (active).
`CCCCOCCOP(=O)(OCCOCCCC)OCCOCCCC`: the result in [1], in experiment [2], in experiment [3], in experiment [4], in experiment [5] and in [7] was inactive. Further, the outcome in experiment [8] and in experiment [9] was inactive. In addition, the AC50 in [6] was 0.015 µM (active).
With `N#Cc1c(-c2ccc(Cl)cc2)[nH]c(C(F)(F)F)c1Br`, the half-maximal activity concentration (AC50) is 2.33 µM (active) in experiment [1]; 0.309 µM (active) in [2]; 2.37 µM (active) in experiment [3]; 0.556 µM (active) in [4]; 1.14 µM (active) in experiment [5]; 10.8 µM (active) in experiment [6]. In addition, the AC50 is 0.71 µM (active) in experiment [7], 0.899 µM (active) in experiment [8] and 0.63 µM (active) in experiment [9].
